# Measurements as given in the supplement of paper PMC6555819.
# Legend:
# Assay in all cases: PBM binding z-score (relative to random genomic background probes); higher = stronger binding; sequences stand for … in GC…GCGATTGACAGCGTAGAATGAAGG
# [1] = system: RARb homodimer (NR concentration 270 nM)
# In short: (§1)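 Custom Agilent 4×180K protein-binding microarrays carried double-stranded probes. Their 34-nt variable regions held direct-repeat seeds, single-nucleotide variants, half-site ablations and random human genomic background sequences. Arrays were incubated 1 h with ligand-free nuclear receptor dimers in PBS pH 7.4, 2% milk, 0.02% Triton X-100, 1 mM DTT, 0.2 mg/mL BSA and 0.4 mg/ml salmon testes DNA. Antibodies against each partner (one per run) detected binding, and scanned fluorescence was regression-normalized. Binding z-scores use random background probes as reference.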
# [2] = system: RARg:RXRa (NR concentration 270 nM, RXRa partner concentration 90 nM)
# In short: as §1
# [3] = system: RARg homodimer (NR concentration 270 nM)
# In short: as §1
# [4] = system: RXRa DBDmut IVT, anti-RXR (DBD mutation: RXRa K156A/R161A, NR concentration 90 nM)
# In short: as §1
# [5] = system: RXRa homodimer (NR concentration 180 nM)
# In short: as §1
# [6] = system: THRa:RXRa (NR concentration 90 nM, RXRa partner concentration 90 nM)
# In short: as §1
# [7] = system: THRa homodimer (NR concentration 90 nM)
# In short: as §1
# [8] = system: VDR homodimer (NR concentration 270 nM)
# In short: as §1
Sequence,PBM binding z-score [1],PBM binding z-score [2],PBM binding z-score [3],PBM binding z-score [4],PBM binding z-score [5],PBM binding z-score [6],PBM binding z-score [7],PBM binding z-score [8]
CAGCCTAGGTAAGGGCCAGTATAGGAGGAACGTT,-0.166,-0.284,0.264,-1.12,-0.418,-0.373,-0.773,-0.434
TAGCCTAGGTCAATGGGCCAGTATAGTACGCATC,3.07,3.64,4.52,0.537,2.12,2.16,0.256,0.391
ATCTCTAGGTAAACATAGTTCAGTGAATGCAAAT,1.42,0.884,0.928,-0.105,0.495,1.07,0.425,0.447
TCGAGTCGGTTACCAATGGGGCATTCAGCTTTCT,0.134,-0.35,-0.367,0.329,-0.284,-0.43,-0.423,-0.105
AGAACAAGGGCAATGAGTTGATAGCACGGGTGGC,0.907,1.1,1.4,1.14,0.654,0.418,-0.2,2.73
TAGCCTAGGTCATTCACGGGCCAGTATAGAAAGC,2.73,4.9,4.23,1.96,2.7,2.91,0.437,1.43
GCTGCTAGGTCAACTGATGGTCAGCTACAGCTCG,3.81,5.01,5.31,1.56,2.82,2.94,0.9,0.228
TTTCCAAGGTGAAGGTCGTTGATCCCTCTGTAGA,2.06,1.51,1.29,0.389,1.95,2.94,1.8,1.37
TCATATAGGTAACAGGTGAAAGTCGGTGTGGTAA,1.03,0.519,0.556,1.41,1.11,0.822,0.292,0.21
AATAGAGGGTCATCGTAGGCCAGAGTACGCACAG,3.48,5.35,5.12,2.46,5.77,4.26,0.0486,2.55
ATCTCTAGATAACAAGTTCAGTGAAAGAGAGGAC,1.37,0.77,0.933,0.583,0.621,0.754,0.108,2.72
CAAACTAGGTCAGAGAGGTCAAAGTCCGTGCGTA,5.19,6.39,6.79,2.74,7.07,4.43,2.45,6.12
TCTCGGAGGACACGAAGGTCAGAGTTTTCCAGAG,3.77,3.25,3.92,0.753,2.03,2.83,1.19,1.93
CAGCCTAGGTCAAGGCCAGTATAGGAGGAACGTT,3.01,4.16,4.9,0.701,2.75,2.75,0.86,0.353
TCATTTAGGTAAAAGGTGAAAGTCGGTGTGGTAA,1.9,1.81,1.04,1.68,2.47,2.14,0.844,0.375
ATCTATAGGTAAAGATAGTTCAGTGAATGCAAAT,1.07,0.887,0.972,0.0561,0.775,0.89,0.0462,0.507
CCTAGCAGGCCAGGGTAACTCAAGCATTTCGCTT,-0.537,-0.456,-0.357,-0.541,-0.455,-0.054,-0.445,-0.329
TGAATGAGGTTATAAGAACAGGGAACGTTGCAAA,-0.0181,1.21,1,0.468,1.89,1.62,0.00377,0.365
GCGACTGGGGCATCAGCAGGTGACCATAACTTAA,0.835,0.367,0.374,-0.296,-0.0343,0.956,-0.08,-0.617
CCCTACGGGTCACTCCAGGTTATAGCATCGGAGT,3.22,4.52,4.67,0.434,4.72,4.94,0.457,1.79
CCTACTGGGCCATCATGTCATTGATATCAACGTT,0.671,0.216,0.415,-0.152,-0.104,0.045,0.122,-0.253
CCGACTGTGGCAAAGGTTACCATACTCAGTACGA,2,2.04,1.17,0.804,2.6,1.4,0.0506,0.185
ATCTCTAGATAAAGATAGTTCAGTGAATGCAAAT,0.48,0.16,0.499,-0.299,0.282,0.263,-0.124,0.668
AGAATGAGGTTATTAGGATCAGGGAATTGCGGTC,1.24,1.4,0.986,2.16,1.9,2.35,1.11,1.87
TTACCAAGGTGAGCTGAGGCCGTTGATCCAACTC,0.505,-0.177,-0.0104,-0.748,-0.163,3.6,0.533,-0.339
TAGCCTCGGTCATGGGCCAGTATACCACGCGAAC,1.72,1.72,2.42,-1.4,0.378,0.05,-0.217,-0.408
TCATATAGGTAAATGCAAGGTGAAAGTCCGATCT,1.3,1.09,0.776,1.93,1.36,2.64,1.5,0.698
CCTTATGGGTCACGAGGTTATAGCACGACGAGCG,3.34,5.59,4.86,1.46,6.1,3.3,0.63,1.1
